Results on eight compounds are retold here after PubChem BioAssay (Tox21).

Inconclusive results are not listed. Active and inactive are the calls of the source. Unless noted, calls come from the whole dose curve; as a rule, active = well fitted curve in the direction sought with a large enough effect in the repeat runs; inconclusive = weak or mixed curves; inactive = no such curve, though single readings can be large; an effect the other way counts as inactive or inconclusive.

A short description of experiment [1]: A CellTox Green Cytotoxicity Assay to monitor cytotoxicity in HEK293 cells - 32 hour (AID 1224881). Note: nearly all actives have a fitted effect of over 40% in size. Note: potency is the fitted concentration of half-maximal effect. An outline of the steps: (§1)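 Nonlytic real-time cytotoxicity: HEK293 + CellTox Green reagent plated, 5 h preincubation, pintool compound addition (23 nL in DMSO), 37 C for 40 h, fluorescence measured at successive time points.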
A short description of experiment [2]: A CellTox Green Cytotoxicity Assay to monitor cytotoxicity in HepG2 cells - 0 hour (AID 1224882). Note: nearly all actives have a fitted effect of over 35% in size. An outline of the steps: (§2)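 Read-out is fluorescence of a cyanine dye excluded from live cells that stains DNA of dead HepG2 cells, with signal proportional to cytotoxicity. Plates were read at 0, 8, 16, 24, 32 and 40 h after compound addition.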
The nature of experiment [3]: A CellTox Green Cytotoxicity Assay to monitor cytotoxicity in HepG2 cells - 32 hour (AID 1224883). Note: nearly all actives have a fitted effect of over 50% in size. Note: potency is the fitted concentration of half-maximal effect. An outline of the steps:
as §2

The nature of experiment [4]: A CellTox Green Cytotoxicity Assay to monitor cytotoxicity in HEK293 cells - 8 hour (AID 1224884). Note: nearly all actives have a fitted effect of over 35% in size. Note: potency is the fitted concentration of half-maximal effect. Put shortly: as §1
A short description of experiment [5]: qHTS RealTime-Glo MT Cell Viability Assay in HepG2 cells - 16 hour (AID 1224885). Note: nearly all actives have a fitted effect of over 50% in size. Note: potency is the fitted concentration of half-maximal effect. Put shortly: (§3)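 Real-time, nonlytic viability: 600 HepG2 cells/well mixed with NanoLuc enzyme plus prosubstrate; 5 h settle, compound (DMSO) added by pintool; luminescence monitored over 40 h at 37 C.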
(In general: In qHTS, concentration-response curves come from the screen itself.)

Experiment [6] is described as follows: qHTS RealTime-Glo MT Cell Viability Assay in HEK293 cells - 24 hour (AID 1224886). Note: nearly all actives have a fitted effect of over 50% in size. Note: potency is the fitted concentration of half-maximal effect. An outline of the steps: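 Cells + reagent dispensed (600 cells/well, HEK293) → 5 h at 37 C/5% CO2 → 23 nL compound in DMSO pinned → 40 h at 37 C → luminescence read at 0, 8, 16, 24, 32, 40 h.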
Experiment [7] in a line: qHTS RealTime-Glo MT Cell Viability Assay in HEK293 cells - 8 hour (AID 1224887). Note: nearly all actives have a fitted effect of over 50% in size. Note: potency is the fitted concentration of half-maximal effect. Put shortly: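 Cells were seeded together with NanoLuc luciferase and a prosubstrate that viable cells reduce to a luciferase substrate. After a 5 h incubation at 37 C/5% CO2, compounds were added and luminescence was measured repeatedly during 40 h of treatment.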
Experiment [8] can be described thus: A CellTox Green Cytotoxicity Assay to monitor cytotoxicity in HEK293 cells - 16 hour (AID 1224888). Note: nearly all actives have a fitted effect of over 35% in size. An outline of the steps:
as §1

Experiment [9] is described as follows: qHTS RealTime-Glo MT Cell Viability Assay in HepG2 cells - 0 hour (AID 1224889). Note: nearly all actives have a fitted effect of over 50% in size. An outline of the steps: as §3
Experiment [10] in a line: A CellTox Green Cytotoxicity Assay to monitor cytotoxicity in HepG2 cells - 8 hour (AID 1224890). Note: nearly all actives have a fitted effect of over 45% in size. Note: potency is the fitted concentration of half-maximal effect. An outline of the steps: as §2
Experiment [11] in a line: qHTS assay to identify small molecule antagonists of the estrogen receptor alpha (ER-alpha) signaling pathway using the BG1 cell line in the presence of 0.1 nM 17-beta-estradiol - cell viability counter screen (AID 1259241). Note: nearly all actives have a fitted effect of over 40% in size. Note: potency is the fitted concentration of half-maximal effect. An outline of the steps: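 Following 5 days in phenol red-free medium with charcoal-stripped serum, VM7Luc4E2 cells received test compounds alongside 0.1 nM 17beta-estradiol (final) at 37C for 22 hr. Live cells were then quantified via protease-substrate fluorescence.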

A short description of experiment [12]: qHTS assay to identify small molecule antagonists of the androgen receptor (AR) signaling pathway using the MDA cell line in the presence of 0.5 nM R1881 - cell viability counter screen (AID 1259242). Note: nearly all actives have a fitted effect of over 45% in size. Note: potency is the fitted concentration of half-maximal effect. Put shortly:
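Counter screen for cytotoxicity run in the same wells as the AR antagonist reporter screen: MDA-kb2 cells were treated 16 hr with test compounds and 0.5 nM R1881, then live-cell protease activity was measured by fluorescence.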

Experiment [13] is described as follows: qHTS assay to identify small molecule phospholipidosis (PLD) inducers (AID 1259344; active = well fitted curve in the direction sought with a large enough effect; an effect the other way counts as inactive or inconclusive). Put shortly:
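Quantitative HTS in HepG2: compound plus LipidTOX Red dye for 24 h, paraformaldehyde fixation with Hoechst 33342, widefield high-content imaging; amiodarone as positive and DMSO as negative control.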

A short description of experiment [14]: qHTS assay to identify small molecule HDAC inhibitors (AID 1259364). Note: top concentration of the series differs between compounds; nearly all actives have a fitted effect of over 45% in size. Put shortly: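 Luminescence from a cell-permeant luminogenic class I/II HDAC substrate reports endogenous deacetylase activity in intact HCT-116 cells treated with compounds for 2 h.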
A short description of experiment [15]: qHTS assay to identify small molecule HDAC inhibitors - cell viability counter screen (AID 1259365). Note: nearly all actives have a fitted effect of over 50% in size. Note: potency is the fitted concentration of half-maximal effect. An outline of the steps:
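HCT-116 wild-type, overnight attachment; 2hr drug exposure, 37C; CellTiter-Glo luminescent ATP readout after 30min RT.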

Experiment [16] is described as follows: qHTS assay to identify small molecule agonists of the sonic hedgehog signaling (Shh) pathway - cell viability counter screen (AID 1259366). Note: nearly all actives have a fitted effect of over 50% in size. Note: potency is the fitted concentration of half-maximal effect. An outline of the steps: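 Compounds in DMSO were pin-transferred onto 3T3 Gli1-Luc cells that had settled 4hr; plates then stood 24hr at 37C and 5% CO2. One hour before the end, CellTiter-Fluor was added and fluorescence recorded.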

Experiment [17] in a line: qHTS assay to identify small molecule antagonists of the sonic hedgehog signaling (Shh) pathway - cell viability counter screen (AID 1259367). Note: nearly all actives have a fitted effect of over 55% in size. Note: potency is the fitted concentration of half-maximal effect. Put shortly:
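Seed 3T3 Gli1-Luc cells at 2,000 per well; incubate 4 hr; add compound in DMSO, then conditioned medium; incubate at 37C with 5% CO2; add CellTiter-Fluor after 23 hr; read fluorescence 1 hr later.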

Experiment [18] is described as follows: qHTS assay to identify small molecule agonists of the sonic hedgehog signaling (Shh) pathway (AID 1259368; calls by dose curve;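 note: NIH/3T3-derived 3T3Gli1-Luc cells carrying a stable Gli1-driven firefly luciferase reporter; series mostly up to about 92 µM; nearly all actives have a fitted effect of over 15% in size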). An outline of the steps:
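3T3Gli1-Luc (NIH/3T3 clone, stable Gli1-Luc); 4 hr pre-incubation, then cpd in DMSO 24 hr, 37 C/5% CO2; luciferase reagent 30 min RT; luminescence.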

Experiment [19] has as its target Androgen receptor (Homo sapiens) (UniProt P10275). Briefly: qHTS assay to identify small molecule antagonists of the androgen receptor (AR) signaling pathway using the MDA cell line in the presence of 0.5 nM R1881 (AID 1259243). Note: nearly all actives have a fitted effect of over 50% in size. An outline of the steps: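 Luciferase luminescence is the read-out: compounds are tested for suppressing 0.5 nM R1881-driven MMTV reporter activity in MDA-kb2 cells after 16 hr at 37C.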

The target in experiment [20] is Estrogen receptor (Homo sapiens) (UniProt P03372). Briefly: qHTS assay to identify small molecule antagonists of the estrogen receptor alpha (ER-alpha) signaling pathway using the BG1 cell line in the presence of 0.1 nM 17-beta-estradiol (AID 1259244). An outline of the steps:
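Cells: VM7Luc4E2, endogenous ER-alpha, 4x ERE-luc stable. Pre-culture 5 d, phenol red-free, charcoal-stripped FBS. Plated 24 h, compound + E2 0.1 nM final, 22 h 37C/5% CO2. Readout ONE-Glo luminescence.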

Estrogen receptor (Homo sapiens), sequence (P03372 whole entry, looked up): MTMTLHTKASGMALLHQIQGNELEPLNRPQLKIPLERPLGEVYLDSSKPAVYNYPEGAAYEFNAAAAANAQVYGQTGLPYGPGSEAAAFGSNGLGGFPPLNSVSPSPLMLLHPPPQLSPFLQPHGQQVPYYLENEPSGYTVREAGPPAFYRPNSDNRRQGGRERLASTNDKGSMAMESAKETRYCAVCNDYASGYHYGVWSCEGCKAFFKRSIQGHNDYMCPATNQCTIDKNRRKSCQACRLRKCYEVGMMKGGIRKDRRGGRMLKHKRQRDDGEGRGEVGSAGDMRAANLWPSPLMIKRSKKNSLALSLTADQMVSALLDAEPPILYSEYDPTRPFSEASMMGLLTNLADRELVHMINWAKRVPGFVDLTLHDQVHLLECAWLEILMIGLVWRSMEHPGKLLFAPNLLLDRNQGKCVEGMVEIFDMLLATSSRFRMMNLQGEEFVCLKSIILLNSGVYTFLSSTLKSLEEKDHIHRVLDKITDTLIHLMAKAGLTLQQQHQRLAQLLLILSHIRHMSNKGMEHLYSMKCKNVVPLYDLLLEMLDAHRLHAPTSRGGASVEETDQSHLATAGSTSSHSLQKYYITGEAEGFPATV
Androgen receptor (Homo sapiens), sequence (P10275 whole entry, looked up): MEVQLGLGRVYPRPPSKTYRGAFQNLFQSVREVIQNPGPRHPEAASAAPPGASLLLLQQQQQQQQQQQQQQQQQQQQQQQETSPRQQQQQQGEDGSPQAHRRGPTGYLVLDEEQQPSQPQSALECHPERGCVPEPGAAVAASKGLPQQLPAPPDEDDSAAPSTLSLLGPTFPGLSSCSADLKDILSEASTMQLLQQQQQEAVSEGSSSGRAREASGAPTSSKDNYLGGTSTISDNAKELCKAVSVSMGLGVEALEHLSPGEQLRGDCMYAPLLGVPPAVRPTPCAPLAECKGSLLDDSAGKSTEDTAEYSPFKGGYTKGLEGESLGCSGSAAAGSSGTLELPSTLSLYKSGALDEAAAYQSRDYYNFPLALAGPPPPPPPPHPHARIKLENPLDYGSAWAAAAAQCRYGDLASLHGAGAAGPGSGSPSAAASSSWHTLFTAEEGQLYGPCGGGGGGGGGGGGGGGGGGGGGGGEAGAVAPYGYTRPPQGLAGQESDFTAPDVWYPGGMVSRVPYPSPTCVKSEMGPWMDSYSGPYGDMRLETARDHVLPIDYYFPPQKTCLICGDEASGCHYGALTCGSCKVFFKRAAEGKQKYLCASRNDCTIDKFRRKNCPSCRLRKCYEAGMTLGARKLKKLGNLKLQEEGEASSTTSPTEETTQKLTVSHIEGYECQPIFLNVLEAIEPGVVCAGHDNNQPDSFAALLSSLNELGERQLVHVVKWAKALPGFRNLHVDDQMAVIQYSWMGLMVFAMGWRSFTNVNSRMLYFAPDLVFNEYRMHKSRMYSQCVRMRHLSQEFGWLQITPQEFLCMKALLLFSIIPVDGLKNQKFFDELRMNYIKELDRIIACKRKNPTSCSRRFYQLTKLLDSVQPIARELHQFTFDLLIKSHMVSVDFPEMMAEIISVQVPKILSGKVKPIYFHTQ

Turning to `C[N+]1(C)[C@@H]2CC[C@H]1CC(OC(=O)C(CO)c1ccccc1)C2` (stereo not given in full), the Potency result in experiment [1], in experiment [2], in experiment [3], in experiment [4], in [5] and in [6] was “inactive” throughout. Also, the Potency entry in experiment [7], in experiment [8], in experiment [9], in experiment [10], in [11] and in experiment [12] was “inactive” in each case. Further, the Potency entry in [14], in experiment [15], in [16], in [17] and in [18] was “inactive” each time. Moreover, the call in experiment [13] was inactive.

Turning to `CN1CCc2cc3c(cc2C1O)OCO3` (stereo not given), the Potency entry in [1], in [2], in experiment [3], in experiment [4], in experiment [5] and in [6] was “inactive” in each case. Also, the Potency result in experiment [7], in experiment [8], in experiment [9], in [10], in [12] and in [14] was “inactive” in each case. The Potency entry in [15] and in [18] was “inactive” throughout.

For `COc1ccc2c(c1OC)C(=O)O[C@@H]2[C@H]1c2cc3c(cc2CCN1C)OCO3`, the Potency result in experiment [1], in [2], in experiment [3], in experiment [4], in experiment [5] and in experiment [6] was “inactive” each time. Also, the Potency entry in [7], in experiment [8], in [9], in [10], in experiment [12] and in experiment [19] was “inactive” each time. Moreover, the Potency entry in [14], in experiment [15] and in experiment [18] was “inactive” each time. Further, the results for the Potency in experiment [16] and in [17] were 2.41 µM (active) and 3.03 µM (active), respectively.

As for `CC[C@H](C)[C@H]1O[C@]2(C=C[C@@H]1C)C[C@@H]1C[C@@H](C/C=C(\C)[C@@H](O[C@H]3C[C@H](OC)[C@@H](O[C@H]4C[C@H](OC)[C@@H](NC)[C@H](C)O4)[C@H](C)O3)[C@@H](C)/C=C/C=C3\CO[C@@H]4[C@H](O)C(C)=C[C@@H](C(=O)O1)[C@]34O)O2`, the Potency in [1] was 12.3 µM (active); in experiment [3], 11 µM (active); in experiment [4], 13.8 µM (active); in experiment [5], 12.3 µM (active); in [6] it was 5.49 µM (active); in [7] it was 8.71 µM (active). Moreover, the Potency in experiment [10] is 17.4 µM (active); in experiment [11] it was 15.4 µM (active); in experiment [12], 17.2 µM (active); in [20], 10.9 µM (active); in [15] it was 48.6 µM (active); in experiment [16], 12.2 µM (active). Moreover, the Potency in experiment [17] was 13.7 µM (active). Further, the Potency entry in [2], in [9], in experiment [14] and in experiment [18] was “inactive” each time.

With `CCCCON=O`, the Potency entry in experiment [1], in [2], in experiment [3], in experiment [4], in experiment [5] and in experiment [6] was “inactive” each time. The Potency result in [7], in [8], in [9], in [10], in experiment [11] and in experiment [12] was “inactive” throughout. In addition, the Potency result in [14], in [15], in experiment [16], in [17] and in [18] was “inactive” each time.

For `CC(=O)O.CC(=O)O.CC(=O)O.CC(=O)O.CC(=O)O.CC(=O)O.CC(=O)O.O.O.[Cr].[Cr].[Cr]`, the Potency entry in experiment [1], in experiment [2], in experiment [3], in experiment [4], in experiment [5] and in experiment [6] was “inactive” in each case. In addition, the Potency entry in [7], in experiment [8], in [9], in experiment [10], in [11] and in experiment [12] was “inactive” each time. Also, the Potency entry in experiment [15], in [17] and in experiment [18] was “inactive” each time.

As for `CC(=O)[O-].CC(=O)[O-].O.O.[Zn+2]`, the Potency entry in experiment [1], in [2], in experiment [3], in experiment [4], in experiment [5] and in experiment [6] was “inactive” each time. The Potency result in [7], in [8], in experiment [9], in experiment [10], in experiment [11] and in experiment [12] was “inactive” each time. Further, the Potency entry in experiment [14], in [15], in experiment [16], in experiment [17] and in [18] was “inactive” each time.

With `[Cl-].[Cl-].[Cl-].[Yb+3]`, the Potency result in experiment [1], in experiment [2], in experiment [3], in experiment [4], in experiment [5] and in experiment [6] was “inactive” each time. In addition, the Potency entry in experiment [7], in experiment [8], in experiment [9], in experiment [10], in experiment [11] and in [12] was “inactive” in each case. Also, the Potency result in experiment [14], in experiment [15] and in experiment [18] was “inactive” each time.
